# Results reported in PubChem BioAssay (NCATS).
# Inconclusive results are not listed. A call without a number means that no potency is given here. Active and inactive are the calls of the source. Unless noted, calls come from the whole dose curve; as a rule, active = well fitted curve in the direction sought with a large enough effect; inconclusive = small, poorly fitted or top-dose-only effect, or another doubt; inactive = no such curve, though single readings can be large; an effect the other way counts as inactive or inconclusive.
# Key:
# [1] = Nrf2 qHTS screen for inhibitors: Validation (AID 493153; active = well fitted inhibition curve with a large enough effect in the main read-out, with a control signal flat, not every such curve was filed as active); conditions: viability change: measured here: cytotoxicity max response
# Summary of the method: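 Concentration-response on A549 ARE_Fluc reporter cells exposed 18-24 h at 37 C, 5% CO2. Cytotoxicity read first by CellTiter-Fluor fluorescence (Ex 405/Em 525), then Nrf2 inhibition by BugLite luminescence after 15 min.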
# [2] = qHTS for Inhibitors of Cell Surface uPA Generation: Validation Assay (AID 493164);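 note: RAW 264.7 macrophage cells exposed to compound for 18 h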
# Summary of the method: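 ATP-Lite luminescence read-out: ATP remains high when uPA activity-dependent LF translocation into the cytoplasm is blocked. RAW 264.7 cells, 18 h compound exposure at 37 C; 7-point titration, 2.45 nM to 38.3 uM final.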
# [3] = target: Galactokinase (Homo sapiens) (UniProt P51570); assay: qHTS Validation Assay for Inhibitors of Human Galactokinase (GALK) (AID 493189)
# Sequence of Galactokinase (Homo sapiens) (P51570 whole entry, looked up): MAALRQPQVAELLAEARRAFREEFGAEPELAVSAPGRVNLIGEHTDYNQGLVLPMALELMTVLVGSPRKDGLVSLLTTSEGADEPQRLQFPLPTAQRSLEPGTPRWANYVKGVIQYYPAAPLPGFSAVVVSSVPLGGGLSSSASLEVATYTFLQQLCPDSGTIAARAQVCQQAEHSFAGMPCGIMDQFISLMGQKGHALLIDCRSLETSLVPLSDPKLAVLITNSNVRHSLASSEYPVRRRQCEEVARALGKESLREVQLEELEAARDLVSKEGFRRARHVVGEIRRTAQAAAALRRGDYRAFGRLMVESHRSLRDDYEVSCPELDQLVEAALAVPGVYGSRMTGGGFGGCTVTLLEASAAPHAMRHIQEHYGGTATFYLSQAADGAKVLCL
# Summary of the method: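 Inhibition was measured as remaining ATP, detected by luciferase luminescence after a 1 h room-temperature reaction. Final conditions: 5 nM GALK, 100 uM galactose, 35 uM ATP, pH 8.0 HEPES buffer.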
# [4] = Validation screen for small molecules that induce DNA re-replication in SW480 colon adenocarcinoma cells (AID 504364)
# Summary of the method: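 Image-based DNA content read-out: Hoechst stain 40 min, total nuclear fluorescence intensity (ex 405 nm, em 500-530 nm) after 48 h compound exposure of 250 SW480 cells/well at 37 C, 5% CO2, versus DMSO vehicle.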
# [5] = target: Ubiquitin carboxyl-terminal hydrolase 1 (Homo sapiens) (UniProt O94782); assay: Inhibitors of USP1/UAF1: Pilot qHTS (AID 504865);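 note: rhodamine fluorescence freed from ubiquitin-rhodamine substrate followed over time; top concentration of the series differs between compounds; nearly all actives have a fitted effect of over 35% in size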
# Sequence of Ubiquitin carboxyl-terminal hydrolase 1 (Homo sapiens) (O94782 whole entry, looked up): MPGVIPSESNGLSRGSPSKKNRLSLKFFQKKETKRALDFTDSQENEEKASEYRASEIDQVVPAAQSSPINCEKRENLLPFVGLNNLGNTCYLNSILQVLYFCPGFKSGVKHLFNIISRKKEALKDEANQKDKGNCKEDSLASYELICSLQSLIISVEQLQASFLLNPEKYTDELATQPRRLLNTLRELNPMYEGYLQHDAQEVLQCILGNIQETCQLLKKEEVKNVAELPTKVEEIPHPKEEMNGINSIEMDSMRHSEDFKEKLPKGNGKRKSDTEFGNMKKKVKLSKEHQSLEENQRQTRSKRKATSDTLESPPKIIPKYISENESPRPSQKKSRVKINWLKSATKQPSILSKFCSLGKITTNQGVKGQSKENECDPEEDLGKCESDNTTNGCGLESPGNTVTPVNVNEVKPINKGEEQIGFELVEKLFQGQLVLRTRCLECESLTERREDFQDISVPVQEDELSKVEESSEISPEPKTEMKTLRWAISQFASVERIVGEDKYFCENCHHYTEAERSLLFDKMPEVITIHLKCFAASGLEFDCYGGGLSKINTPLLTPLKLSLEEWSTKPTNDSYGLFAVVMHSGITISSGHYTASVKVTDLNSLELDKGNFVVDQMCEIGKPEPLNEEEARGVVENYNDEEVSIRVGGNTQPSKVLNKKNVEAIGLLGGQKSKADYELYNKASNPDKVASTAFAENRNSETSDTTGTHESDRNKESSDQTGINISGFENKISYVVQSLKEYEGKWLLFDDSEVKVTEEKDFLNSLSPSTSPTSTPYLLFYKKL
# Summary of the method: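 Deubiquitinase activity followed as kinetic rhodamine fluorescence release from 150 nM Ub-Rho. 1 nM USP1/UAF1 with compound, after 15 min room-temperature preincubation, in HEPES pH 7.8 buffer containing TCEP, EDTA, BSA and Tween-20.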
# [6] = qHTS for Inhibitors of ATXN expression: Validation of Cytotoxic Assay (AID 588349)
# Summary of the method: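 Cytotoxicity counter-screen: ATP-based luminescent viability (CellTiter Glo) after 72 hr exposure of HEK293 cells to a compound titration at 37 degrees C.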
# [7] = qHTS for Inhibitors of ATXN expression: Validation (AID 588378); note: series mostly up to about 57 µM; nearly all actives have a fitted effect of over 75% in size
# Summary of the method: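 Luciferase luminescence (Bright-Glo) from an ATXN2-FFLuc HEK293 line after 24 h compound exposure at 37 °C, preceded by a CellTiter-Fluor fluorescence viability read. Serial dilutions of a reference ATXN2 inhibitor and a luciferase inhibitor served as controls.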
# [8] = target: Voltage-gated inwardly rectifying potassium channel KCNH2 (Homo sapiens) (UniProt Q12809); assay: qHTS Assay for Small Molecule Inhibitors of the Human hERG Channel Activity (AID 588834);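 note: top concentration of the series differs between compounds; lower thallium flux fluorescence means stronger hERG block; nearly all actives have a fitted effect of over 50% in size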
# Sequence of Voltage-gated inwardly rectifying potassium channel KCNH2 (Homo sapiens) (Q12809 whole entry, looked up): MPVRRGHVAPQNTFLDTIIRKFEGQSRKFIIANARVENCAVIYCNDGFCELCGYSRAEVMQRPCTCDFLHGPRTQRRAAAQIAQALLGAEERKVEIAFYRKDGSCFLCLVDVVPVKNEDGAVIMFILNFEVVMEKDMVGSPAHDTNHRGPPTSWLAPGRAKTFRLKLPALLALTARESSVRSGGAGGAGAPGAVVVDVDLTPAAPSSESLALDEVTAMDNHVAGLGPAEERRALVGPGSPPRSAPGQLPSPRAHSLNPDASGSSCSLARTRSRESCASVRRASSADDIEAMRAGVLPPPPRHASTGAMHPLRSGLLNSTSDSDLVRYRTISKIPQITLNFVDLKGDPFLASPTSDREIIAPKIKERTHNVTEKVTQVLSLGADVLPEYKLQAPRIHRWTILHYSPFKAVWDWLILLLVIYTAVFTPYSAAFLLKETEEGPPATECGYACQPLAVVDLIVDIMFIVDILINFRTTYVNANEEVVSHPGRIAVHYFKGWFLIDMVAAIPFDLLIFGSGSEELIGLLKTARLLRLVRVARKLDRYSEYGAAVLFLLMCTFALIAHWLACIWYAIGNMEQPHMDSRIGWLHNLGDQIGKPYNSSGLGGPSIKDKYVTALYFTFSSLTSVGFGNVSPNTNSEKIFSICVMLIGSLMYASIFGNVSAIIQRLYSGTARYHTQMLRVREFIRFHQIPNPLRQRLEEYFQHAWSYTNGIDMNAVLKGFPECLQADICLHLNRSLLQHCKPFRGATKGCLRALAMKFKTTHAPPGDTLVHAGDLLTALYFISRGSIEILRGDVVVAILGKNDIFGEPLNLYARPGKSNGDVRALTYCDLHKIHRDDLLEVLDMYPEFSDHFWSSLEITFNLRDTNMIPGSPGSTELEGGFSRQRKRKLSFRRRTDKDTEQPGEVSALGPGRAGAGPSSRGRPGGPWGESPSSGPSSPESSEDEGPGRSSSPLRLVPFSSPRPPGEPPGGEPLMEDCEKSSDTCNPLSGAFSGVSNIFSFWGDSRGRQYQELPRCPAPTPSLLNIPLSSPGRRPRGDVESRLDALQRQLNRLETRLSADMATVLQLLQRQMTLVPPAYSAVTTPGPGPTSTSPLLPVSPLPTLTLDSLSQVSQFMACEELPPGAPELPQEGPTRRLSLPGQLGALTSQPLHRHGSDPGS
# Summary of the method: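 hERG block measured as reduced thallium-dye (FluxOR) fluorescence after stimulation buffer addition, read over 2 min. Cells were hERG-BacMam-transduced U2OS exposed to compound ~10 min […]; concentration-response fitted with Hill equation for AC50.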
# [9] = target: Glutaminase kidney isoform, mitochondrial (Homo sapiens) (UniProt O94925); assay: qHTS for Inhibitors of Glutaminase (GLS): LOPAC Validation (AID 624146);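 note: glutamate product detected by oxidase and peroxidase coupled Amplex red fluorescence gain; series mostly up to about 46 µM; nearly all actives have a fitted effect of over 60% in size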
# Sequence of Glutaminase kidney isoform, mitochondrial (Homo sapiens) (O94925 whole entry, looked up, canonical isoform): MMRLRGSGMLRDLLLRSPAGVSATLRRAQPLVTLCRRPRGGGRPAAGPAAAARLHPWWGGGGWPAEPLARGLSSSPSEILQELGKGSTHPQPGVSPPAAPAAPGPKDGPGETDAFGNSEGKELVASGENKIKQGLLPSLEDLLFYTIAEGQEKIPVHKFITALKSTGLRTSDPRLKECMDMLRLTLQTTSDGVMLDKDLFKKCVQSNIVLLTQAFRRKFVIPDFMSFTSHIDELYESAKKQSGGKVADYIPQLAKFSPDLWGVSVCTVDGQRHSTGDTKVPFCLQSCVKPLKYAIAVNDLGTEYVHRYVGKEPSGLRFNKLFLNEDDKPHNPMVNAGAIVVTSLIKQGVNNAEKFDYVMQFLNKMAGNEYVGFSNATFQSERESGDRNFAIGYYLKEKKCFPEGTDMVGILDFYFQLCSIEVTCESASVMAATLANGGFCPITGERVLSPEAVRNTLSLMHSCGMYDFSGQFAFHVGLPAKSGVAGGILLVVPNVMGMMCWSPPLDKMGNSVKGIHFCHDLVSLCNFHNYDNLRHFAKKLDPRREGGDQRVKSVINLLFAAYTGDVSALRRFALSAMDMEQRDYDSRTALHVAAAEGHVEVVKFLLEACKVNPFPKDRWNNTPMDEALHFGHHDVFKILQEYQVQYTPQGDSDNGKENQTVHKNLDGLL
# Summary of the method: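 hKGA in 45 mM KH2PO4 pH 8.2, 0.02% Tween-20 with pin-transferred compounds; 1 mM L-glutamine (stock) plus glutamate oxidase/HRP/Amplex Red coupling added. Fluorescence read initially and after 30 min at RT.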
# [10] = qHTS of Trypanosoma Brucei Inhibitors: LOPAC Validation (AID 624147)
# Summary of the method: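 Glycolytic pyruvate kinase of T. brucei was incubated with substrate, test compound and 130 uM ADP for 45 minutes at room temperature. Luminescent Kinase-Glo Plus signal was measured after 10 minutes.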
# [11] = target: Glucagon-like peptide 1 receptor (Homo sapiens) (UniProt P43220); assay: qHTS of GLP-1 Receptor Agonists: LOPAC Validation (AID 624148);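 note: luminescence from a luciferase reporter switched on by cAMP; higher luminescence signal means agonism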
# Sequence of Glucagon-like peptide 1 receptor (Homo sapiens) (P43220 whole entry, looked up): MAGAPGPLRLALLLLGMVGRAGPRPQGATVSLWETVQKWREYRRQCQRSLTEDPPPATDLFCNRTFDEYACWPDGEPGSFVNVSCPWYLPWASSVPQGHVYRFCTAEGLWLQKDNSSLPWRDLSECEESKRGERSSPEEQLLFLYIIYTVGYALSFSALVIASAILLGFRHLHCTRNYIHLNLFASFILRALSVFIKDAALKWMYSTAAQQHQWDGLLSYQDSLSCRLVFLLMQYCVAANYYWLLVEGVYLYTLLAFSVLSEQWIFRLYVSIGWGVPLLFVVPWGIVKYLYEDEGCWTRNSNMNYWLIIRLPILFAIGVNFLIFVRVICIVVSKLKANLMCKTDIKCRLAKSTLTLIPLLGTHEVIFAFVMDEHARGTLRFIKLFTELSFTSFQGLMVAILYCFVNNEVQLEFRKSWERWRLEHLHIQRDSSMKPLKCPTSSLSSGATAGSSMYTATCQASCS
# Summary of the method: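 Agonism scored as increased luciferase luminescence driven by cAMP in HEK293 clones carrying GLP-1R. Cells settled 12 hours, received compound for 4-6 hr at 37 deg C, 5% CO2, and were read after 12 min detection reagent at RT.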
# [12] = qHTS of Nrf2 Activators: LOPAC Validation (AID 624149)
# Summary of the method: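 Luciferase signal from ARE activation, read with Steady-Glo after 30 min at room temperature. Compounds were pin-transferred onto AREc32_Fluc cells (1000/well, OPTI-MEM/5% FBS, seeded overnight) and left 24 hr at 37 deg C.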
# [13] = HTS Assay for Allosteric Antagonists of the Human D2 Dopamine Receptor: Hit Validation in HTRF (AID 624455);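 note: stable D1 dopamine receptor cell line scored for blocking the D1 response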
# Summary of the method: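 Inhibition of the D1-mediated response was measured by HTRF. Cells used were a line stably expressing the D1 dopamine receptor.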
# [14] = qHTS for compounds that reverse cellular toxicity of Amyloid beta (A-beta) peptide in yeast: LOPAC Validation Assay (AID 720559)
# Summary of the method: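 Rescue of A-beta toxicity was scored as yeast growth by 600 nm absorbance after 48 hr at 30 C with compound. Normalization used DMSO (negative) and equimolar ferric chloride plus clioquinol (positive).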
# [15] = qHTS for Activators of Parkin Expression: LOPAC Validation Assay (NLuc Reporter) (AID 720572)
# Summary of the method: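 Compound effects on Parkin promoter activity were measured as NanoLuc luminescence after 24 h at 37 C. The neuronal reporter line also carried FLuc, which was read first. LOPAC compounds were tested at 7 concentrations, with normalization to DMSO (0%) and positive control (100%).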
# [16] = target: T1, Hexokinase-4 (Homo sapiens) + Glucokinase regulatory protein (Homo sapiens) (UniProt P35557+Q14397); assay: qHTS assay for inhibitors of recombinant human GCK-GKRP interaction: Diaphorase-coupled assay (AID 743205)
# T1 sequence (P35557 whole entry, looked up): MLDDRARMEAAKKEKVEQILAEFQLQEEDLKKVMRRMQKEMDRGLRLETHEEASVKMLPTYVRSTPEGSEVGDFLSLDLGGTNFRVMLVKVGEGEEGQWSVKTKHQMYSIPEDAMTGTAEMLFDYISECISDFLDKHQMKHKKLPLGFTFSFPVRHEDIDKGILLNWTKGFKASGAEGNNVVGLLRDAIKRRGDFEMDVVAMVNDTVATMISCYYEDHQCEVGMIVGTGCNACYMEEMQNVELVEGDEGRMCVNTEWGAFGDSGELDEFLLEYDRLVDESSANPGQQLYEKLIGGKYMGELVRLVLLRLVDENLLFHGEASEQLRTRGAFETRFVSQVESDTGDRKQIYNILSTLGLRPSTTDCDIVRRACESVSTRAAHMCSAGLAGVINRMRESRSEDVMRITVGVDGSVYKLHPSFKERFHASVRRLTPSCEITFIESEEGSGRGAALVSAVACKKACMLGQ
# T1 sequence (Q14397 whole entry, looked up): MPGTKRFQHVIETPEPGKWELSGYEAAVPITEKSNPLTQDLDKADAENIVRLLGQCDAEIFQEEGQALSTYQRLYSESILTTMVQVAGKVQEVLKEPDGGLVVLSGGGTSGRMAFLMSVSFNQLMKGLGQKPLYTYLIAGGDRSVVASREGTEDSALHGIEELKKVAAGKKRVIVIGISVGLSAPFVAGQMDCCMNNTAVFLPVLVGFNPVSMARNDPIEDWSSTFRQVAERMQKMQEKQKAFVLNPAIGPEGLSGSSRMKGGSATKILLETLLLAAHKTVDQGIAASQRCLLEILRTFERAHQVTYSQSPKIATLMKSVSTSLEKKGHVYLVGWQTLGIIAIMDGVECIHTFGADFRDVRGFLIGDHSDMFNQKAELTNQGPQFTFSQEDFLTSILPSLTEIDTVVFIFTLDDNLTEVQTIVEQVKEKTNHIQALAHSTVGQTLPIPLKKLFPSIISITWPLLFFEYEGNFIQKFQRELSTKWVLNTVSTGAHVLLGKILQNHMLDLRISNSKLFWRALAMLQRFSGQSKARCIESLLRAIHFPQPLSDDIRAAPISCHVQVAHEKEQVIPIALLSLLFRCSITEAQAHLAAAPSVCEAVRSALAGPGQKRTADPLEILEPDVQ
# Summary of the method: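 A kinetic fluorescence read (Ex 525/Em 590 nm, every minute for 30 minutes) tracked resorufin from a G6PDH-diaphorase coupled GCK reaction. It contained 10 nM GST-GCK, 10 nM FLAG-GKRP, 5 mM glucose, 0.4 mM ATP in Hepes pH 7.6. Normalized to with/without-enzyme DMSO controls.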
# [17] = target: T1, Hexokinase-4 (Homo sapiens) + Glucokinase regulatory protein (Homo sapiens); assay: qHTS assay for inhibitors of recombinant human GCK-GKRP interaction: ADP-Glo assay (AID 743206)
# Summary of the method: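 Pin-transferred compounds meet a 15 nM GST-GCK/15 nM FLAG-GKRP/2 uM S6P mix (dispense concentrations). ATP is then added to 0.4 mM final with 5 mM glucose, and the reaction runs 60 min at room temperature. ADP is quantified luminescently.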
smiles,measurement,setting,value
Cc1cccc(/C=C/c2ccccc2)n1,outcome,[1],inactive
same,viability change,[1],-2.71%
same,outcome,[2],inactive
same,outcome,[3],inactive
same,outcome,[4],inactive
same,Potency,[5],inactive
same,Potency,[6],inactive
same,Potency,[7],inactive
same,Potency,[8],inactive
same,Potency,[9],inactive
same,outcome,[10],inactive
same,outcome,[11],inactive
same,outcome,[12],inactive
same,outcome,[13],inactive
same,outcome,[14],inactive
same,outcome,[15],inactive
same,outcome,[16],inactive
same,outcome,[17],inactive
